High-throughput results as filed in PubChem.
Only some compounds are listed: those with a hit (about 2.1% of all), similar ones and a draw of the others.
TDP-43 yeast inh – TDP-43 toxicity inhibition in yeast; TDP-43 expressing yeast growth rescue, BacTiter-Glo, 24 h; Potency, µM (highest dose often 46.1 µM), inactives show top-dose growth rescue (activation), actives largely listed as activators; 1.8% of 410,000 active; note: % of control where 0% means no effect; nearly all actives have a fitted effect of over 50% in size
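Yeast expressing TDP-43 (pregrown in raffinose, seeded at OD600=0.02 in galactose medium) exposed to compounds 24 hr at 30 deg C. Growth read by BacTiter-Glo luminescence; rescue of toxicity appears as increased signal.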
FUS yeast rescue – rescues growth of FUS-expressing yeast. S. cerevisiae FUS-expressing, growth rescue, OD600, 24 h. Potency, µM (titrated, usually from 76.6 µM), usual class: activators. 0.24% of 390,000 active. AID 1347120;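 note: plate controls were DMSO vehicle for no effect and reference control for full effect; nearly all actives have a fitted effect of over 55% in size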
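Read-out: OD at 600 nm after 24hr at 30C, reporting rescue of FUS-induced yeast toxicity. Cells at OD 0.005 in galactose (2%) minimal medium; compounds tested in a dilution series; CP55940 titration from 92uM final as control.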
Abeta yeast res – restores growth of yeast expressing A-beta42 peptide | yeast expressing A-beta42, growth rescue, OD600, 48 h; response scale: 0% DMSO, 100% iron-clioquinol control | Potency, µM (doses to about 46.1 µM), usual class: activators | 0.063% of 410,000 active; note: nearly all actives have a fitted effect of over 55% in size
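Growth rescue measured by 600 nm absorbance after 48 h yeast culture at 30 C with compound. Values normalized between DMSO and an equimolar ferric chloride plus clioquinol control.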
aSyn rescue – alpha-synuclein toxicity inhibition in yeast. Yeast expressing alpha-synuclein, growth rescue, BacTiter-Glo, 24 h. Potency, µM (doses to about 46.1 µM), for the others: top-dose growth rescue (activation), hits mostly activators. 0.14% of 370,000 active. AID 652106; note: % of control where 0% means no effect; nearly all actives have a fitted effect of over 65% in size
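Galactose-induced alpha-syn yeast (OD600=0.02, raffinose-pregrown) + pinned cpd, 24 hr, 30 deg C; growth by BacTiter-Glo luminescence. Growth restoration scores as activation.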
Starred values were filed as active, the others as inactive; i = inactive; ? = inconclusive; · = not tested or not shown; [ ] = remark or other dose. Calls come from the whole dose curve; as a rule, active = well fitted curve in the direction sought with a large enough effect; inconclusive = small, poorly fitted or top-dose-only effect, or another doubt; inactive = no such curve, though single readings can be large; an effect the other way counts as inactive or inconclusive. Potency is the fitted concentration of half-maximal effect.

SMILES | TDP-43 yeast inh | FUS yeast rescue | Abeta yeast res | aSyn rescue
O=C(O)c1ccc2c(c1Nc1ccccc1)C(=O)c1ccccc1C2=O | -35% | i | i | 13µM*
COCc1c(C(=O)N2CCN(Cc3nc4ccccc4s3)CC2)oc2ccccc12 | 20% | · | i | 2%
C#CCOCCOCCOCCNc1nc(N2CCN(C(=O)Cn3cc(CCCN=C(N)N)nn3)CC2)nc(N2CCN(C(=O)[C@H](Cc3ccc(O)cc3)n3cc(CCO)nn3)CC2)n1 | · | i | · | ·
COc1ccc(-c2nnc(SCC(=O)NN=Cc3c(O)ccc4ccccc34)n2-c2ccc(OC)cc2)cc1 | · | i | · | ·
COc1ccc(/C=N/N2CCOCC2)cc1COc1ccc(F)cc1 | ? | i | i | 3%
CCOc1ccccc1NS(=O)(=O)c1c(C(=O)OC)sc2cccc(F)c12 | 4% | i | i | ·
CCCNC(=O)c1cc2c(c(-c3cccc(-c4ccccc4F)c3)n1)[C@H](CCO)N(C(=O)CC1CC1)C2 | ? | ? | i | 7%
CCc1ccc(OCC(=O)NCC(c2ccc(OC)cc2)N2CCOCC2)cc1 (stereo not given) | 0% | i | i | ·
Nc1ccc2c(c1)-c1ccc(F)cc1C2=O | -17% | · | i | 14µM*
CCOc1ccc(NS(=O)(=O)c2ccc3[nH]c4c(c3c2)CCCC4)cc1 | 0% | i | i | ·
Nc1c(C(=O)NCC(O)c2ccccc2)cnn1-c1ccccc1 (stereo not given) | · | i | · | ·
CC(C)(C)c1csc(NNC(=O)c2ccc(Cl)cc2)n1 | -18% | ? | i | 18µM*
CCCC(=O)NC(c1cccc([N+](=O)[O-])c1)c1ccc2cccnc2c1O (stereo not given) | 2% | i | i | -2%
CC1(C(=O)c2ccccc2)C2c3c(ccc4ccccc34)OC(=O)C21C(=O)N1CCOCC1 (stereo not given) | 18µM* | i | ? | 7%
CSc1ccccc1NC(=O)c1cc(C(C)C)on1 | 11µM* | i | i | 1%
O=C(COc1ccc2ccccc2c1Br)N1CCOCC1 | 17% | i | i | 13%
O=S(=O)(c1ccc(Cl)cc1)c1snnc1-c1ccccc1 | ? | i | i | -5%
CCOc1ccc(NC(=S)NC(=O)c2c(Br)cnn2C)c([N+](=O)[O-])c1 | 16µM* | i | i | -4%
CCOC(=O)C1=NOC(C(=O)NCc2ccccc2)(C(=O)c2ccc(OC)cc2)C1 (stereo not given) | · | i | · | ·
CN(C)CCCNc1nccc(N2CCN(C)CC2)n1 | · | · | · | -2%
COc1ccc2c(=O)c(-c3ccccc3)c(C)oc2c1 | 11µM* | i | i | 6%
COC(=O)c1ccc2nc(-c3ccc(C)cc3)c(Cc3ccccc3OC)n2c1 | -8% | i | i | -5%
CCOC(=O)[C@@]12CCCC=C1N(CCc1ccc(Cl)cc1)C(=O)[C@H]2CC(=O)NCC1CCCCC1 | · | i | · | ·
Nc1cccc2c1C(=O)N(Cc1cccc(Cl)c1)C2=O | 20µM* | i | i | ?
CC(=O)N/C(=C/c1ccccc1)c1sc2ccccc2[n+]1CCCCI | · | · | · | -5%
SMILES | TDP-43 yeast inh | FUS yeast rescue | Abeta yeast res | aSyn rescue
O=S(=O)(c1ccccc1F)N1CCC(Oc2ccc(-n3cnnn3)cc2)CC1 | 13µM* | i | ? | 24%
COCCNC(=S)N/N=C(\C)c1cccc(C(F)(F)F)c1 | -18% | i | 11µM* | -12%
O=C(CCn1c(=O)c2cccn2c2ccc(F)cc21)NCCc1ccccc1Cl | 11% | ? | i | ·
CCOC(=O)C(=CNNc1cccc(Cl)c1)C(=O)OCC | 11µM* | i | i | 27%
CCCn1ncc2c(Nc3ccc(C)c(C)c3)ncnc21 | 11µM* | i | i | -12%
Cc1nc2c(nc1C)C(=O)c1ccccc1C2=O | 18µM* | · | i | -9%
O=C(NCCc1nc2ccccc2n1CCOc1ccc2cccnc2c1)C1CCCCC1 | · | i | · | ·
COc1ccc(F)cc1C1=CC(=O)C[C@H](c2ccc3c(c2)OCO3)C1 | 22µM* | i | i | 1%
CCOc1nc(Nc2ccc(OC)cc2)nc(OCC)n1 | 22% | i | i | -4%
CC(=O)c1ccccc1S(=O)(=O)N1CCN(c2nc(-c3cccs3)nc3ccccc23)CC1 | · | · | · | -1%
COc1ccccc1C1CC(c2cccs2)=Nc2ccccc2S1 (stereo not given) | 14% | i | i | 8%
CC1CCc2nn(CC(=O)NCCC3=CCCCC3)cc2C1 (stereo not given) | 18µM* | i | ? | -2%
CCOc1cccc(/C=C/c2ccc3cccc(O)c3n2)c1O | 11µM* | i | i | -3%
CCOC(=O)C1=CCN(S(=O)(=O)c2ccccc2)C1c1ccccc1 (stereo not given) | ? | i | i | 5%
O=C(Nc1ccccc1Cl)c1cccs1 | ? | i | i | 1%
COc1ccccc1NC(=O)c1ccc(-c2nn(C)c(=O)c3ccccc23)cc1 | 16% | i | i | 16%
CCC(C)C(=O)Nc1nnc(CCc2ccccc2)s1 (stereo not given) | 20µM* | i | ? | 6%
N/C(=N\OC(=O)CC1CCCCC1)c1cccc([N+](=O)[O-])c1 | ? | i | i | -12%
COc1ccc(-c2csc3ncnc(N4CCN(c5ccc(OC)cc5)CC4)c23)cc1 | 11µM* | i | i | 10%
Cc1ccc2onc(CC(=O)N3CCN(c4ccccc4F)CC3)c2c1 | ? | i | i | ·
Cc1cnc(C(=O)OC(C(=O)Nc2cc(C(F)(F)F)ccc2Cl)c2ccccc2)cn1 (stereo not given) | 18µM* | i | ? | 2%
CCN(CC)c1ccc(/C=C(/C#N)c2nc3ccccc3[nH]2)c(OC(C)C)c1 | 13µM* | ? | i | -25%
COc1ccc(-c2nnc(SC(C)C(=O)Nc3cccc(Cl)c3)o2)cc1 (stereo not given) | 13µM* | i | i | 14%
Cc1ccc(C2=NC(C)(C)N=C2SCC(=O)Nc2ccc(Cl)cc2)cc1 | 35µM* | i | i | -9%
COC(=O)N1C(=O)[C@](c2ccccc2)(C(C)C)N1C(=O)OC | 10µM* | i | i | 7%
SMILES | TDP-43 yeast inh | FUS yeast rescue | Abeta yeast res | aSyn rescue
Cc1ccc(-c2nc3ccc([N+](=O)[O-])cc3[nH]2)cc1 | 18µM* | i | i | 1%
CC(=O)c1ccc(-c2[nH]c3ccccc3c2CCN2C(=O)c3ccccc3C2=O)cc1 | 19% | i | i | 0%
CC(C)C(C(=O)Nc1ccccc1)N1C(=O)c2ccccc2C1=O (stereo not given) | 16µM* | i | i | 8%
O=C1N(CCCl)c2ccc(Br)cc2C12OCCO2 | 10µM* | i | i | 3%
O=C(Nc1nc2ncccn2c1-c1ccc(F)c(F)c1)C1CC1 | · | i | · | ·
COC(C(=O)C(O)C(C)O)C1Cc2cc3cc(OC4CC(OC5CC(O)C(O)C(C)O5)C(O)C(C)O4)c(C)c(O)c3c(O)c2C(=O)C1OC1CC(OC2CC(OC3CC(C)(O)C(O)C(C)O3)C(O)C(C)O2)C(O)C(C)O1 (stereo not given) | · | · | · | -21%
